Results taken from PubChem BioAssay (NCATS).
Inconclusive results are not listed. The source made the active and inactive calls. The call rests on the fitted dose curve; in most records, active means well fitted curve in the direction sought with a large enough effect; inconclusive means small, poorly fitted or top-dose-only effect, or another doubt; inactive means no such curve, though single readings can be large; an effect the other way counts as inactive or inconclusive.

Key:
[1] = tested on: Zika virus NS2B-NS3 protease (linked construct); assay: Primary screen NINDS Rhodamine qHTS for Zika virus inhibitors (AID 1347160); further: nearly all actives have a fitted effect of over 55% in size
Summary of the method: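 In 10 mM Tris-HCl pH 8.0 containing 0.01% Tween 20, linked NS2B-NS3 protease (25 nM final) is exposed to test compounds for 15 min. Cleavage of 1.5 microM Rhodamine110 substrate is tracked by fluorescence over 15 min.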

[2] = target: Calcium and integrin-binding protein 1 (Homo sapiens) (UniProt Q99828); assay: Primary qHTS for Identification of Calcium Integrin Binding Protein 1 (CIB1) Competitor (AID 1508620);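 further: GST tagged CIB1 binding a fluorescein labelled alphaIIb integrin peptide tracer; top concentration of the series differs between compounds; on the % scale 0 is the no-effect control and ±100 the full control effect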
Summary of the method: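 CIB1-GST (1 uM final) and compound incubated 15 min at room temperature before adding FITC-alphaIIb peptide tracer (100 nM final). Competition for binding read by fluorescence polarization (ex 480, em 540) after another 15 min at room temperature.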

[3] = target: Glutathione peroxidase 1 (Homo sapiens) (UniProt P07203); assay: Primary qHTS Assay for Inhibitors of Recombinant Selenoprotein Glutathione Peroxidase 1 (GPX1) (AID 1845191); further: nearly all actives have a fitted effect of over 65% in size; on activity, negative = inhibition: on the % scale 0 is the no-effect control and ±100 the full control effect
Summary of the method: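 10 nM GPX1 + cpd, 30 min RT; start w/ 1 mM GSH, 0.5 mM cumene hydroperoxide, 0.5 mM NADPH, 100 nM GR, 0.01% BSA; buffer 50 mM Tris-HCl pH 7.5, 2 mM EDTA, 150 mM NaCl; Fl 340/450, 0 & 15 min.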

[4] = target: Phospholipid hydroperoxide glutathione peroxidase GPX4 (Homo sapiens) (UniProt P36969); assay: Primary qHTS Assay for Inhibitors of Recombinant Selenoprotein Glutathione Peroxidase 4 (GPX4) (AID 1845192); further: on the % scale 0 is the no-effect control and ±100 the full control effect; nearly all actives have a fitted effect of over 65% in size
Summary of the method: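 NADPH consumption, followed by fluorescence at 340/450 nm between 0 and 15 min, reports GPX4 activity via coupled glutathione reductase (100 nM). Enzyme 200 nM was pre-exposed to compound 30 min; 0.5 mM cumene hydroperoxide and 1 mM GSH served as substrates.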

[5] = target: Luciferin 4-monooxygenase (Photinus pyralis) (UniProt P08659); assay: Primary firefly luciferase (FLuc) qHTS assay for identification of artifact compounds. (AID 1845220); details: outcome: dose series up to 54.1 µM unless noted; further: nearly all actives have a fitted effect of over 60% in size
Summary of the method: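 Cell-free, 1536-well qHTS. Buffer pH 7.6 with 0.01% Tween-20 and 0.05% BSA; 10 uM D-luciferin, 10 uM ATP; 10 nM P. pyralis luciferase; luminescence after 5 min.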

[6] = Primary fluorescence-based thiol-reactive (MSTI) qHTS assay for identification of artifact compounds. (AID 1845221);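 further: thiol-reactive compounds lower the probe fluorescence signal; nearly all actives have a fitted effect of over 65% in size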
Summary of the method: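 Thiol-reactive compounds detected by quenching of 4 uM MSTI fluorescence (525/598 nm) after 1 h room-temperature dark incubation in PBS pH 7.4, 2% DMSO. qHTS titration; percent inhibition Hill-fitted against Acetyl-MSTI/MSTI controls.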

[7] = tested on: Nanoluciferase (engineered Oplophorus gracilirostris luciferase); assay: Primary Nanoluciferase (NLuc) qHTS assay for identification of artifact compounds. (AID 1845222);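 further: 0% = DMSO and -100% = no enzyme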
Summary of the method: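 Compounds are pinned into diluted (1:55) conditioned medium of NLuc-expressing S16 cells and held 15 min at room temperature protected from light. Nano-Glo substrate follows, and luminescence is read 5 min later.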

HaCat = assay: Cytotoxic Profiling of Annotated Libraries Using Quantitative High-Throughput Screening (AID 1296008); details: Five cell lines viability, CellTiter-Glo ATP luminescence, 48-72 h; max response: active compounds read low; further: nearly all actives have a fitted effect of over 60% in size; further: potency means the concentration at half of the fitted maximal effect; on max response: on the % scale 0 is the no-effect control and ±100 the full control effect
Summary of the method: (§1)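 Cytotoxicity was measured as CellTiter-Glo ATP luminescence, read after 10 min at room temperature. Compound treatment of the cells lasted 48 or 72 hr at 37 degrees Celsius in a qHTS format.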

NIH3T3 = assay: as above; details: Five cell lines viability, CellTiter-Glo ATP luminescence, 48-72 h; max response: active compounds read low
Summary of the method: as §1

C33A = assay: Primary qHTS to identify gynecologic anti-cancer compounds using libraries of approved drugs and bioactive compounds (AID 1345084); details: Gynecologic cancer cell panel viability, ATPlite luminescence, 48 h; series mostly up to 57.5 µM; further: nearly all actives have a fitted effect of over 55% in size; further: potency means the concentration at half of the fitted maximal effect; on activity change, negative = cytotoxicity: on the % scale 0 is the no-effect control and ±100 the full control effect
Summary of the method: (§2)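 Five-point cytotoxicity, 48 h drug exposure at 37 C, 5% CO2, on cells seeded 16 h beforehand. ATP content read by ATPlite luminescence.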

CAOV3 = assay: as above; details: Gynecologic cancer cell panel viability, ATPlite luminescence, 48 h; series mostly up to 57.5 µM
Summary of the method: as §2

CASKI = assay: as above; details: Gynecologic cancer cell panel viability, ATPlite luminescence, 48 h; series mostly up to 57.5 µM
Summary of the method: as §2

Es-2 = assay: as above; details: Gynecologic cancer cell panel viability, ATPlite luminescence, 48 h; series mostly up to 57.5 µM
Summary of the method: as §2

Hek293T = assay: as above; details: Gynecologic cancer cell panel viability, ATPlite luminescence, 48 h, control line for the selectivity index; series mostly up to 57.5 µM
Summary of the method: as §2

JEG-3 = assay: as above; details: Gynecologic cancer cell panel viability, ATPlite luminescence, 48 h; series mostly up to 57.5 µM
Summary of the method: as §2

OV90 = assay: as above; details: Gynecologic cancer cell panel viability, ATPlite luminescence, 48 h; series mostly up to 57.5 µM
Summary of the method: as §2

PA-1 = assay: as above; details: Gynecologic cancer cell panel viability, ATPlite luminescence, 48 h; series mostly up to 57.5 µM
Summary of the method: as §2

Tov-21-G = assay: as above; details: Gynecologic cancer cell panel viability, ATPlite luminescence, 48 h; series mostly up to 57.5 µM
Summary of the method: as §2

Tov112D = assay: as above; details: Gynecologic cancer cell panel viability, ATPlite luminescence, 48 h; series mostly up to 57.5 µM
Summary of the method: as §2

[8] = Primary redox qHTS assay for identification of artifact compounds. (AID 1845223);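 further: 0% = DMSO and 100% = reference compound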
Summary of the method: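 Amplex Red (25 uM) and HRP (250 mU/mL) in HBSS, with compounds for 15 min, then 250 uM DTT for 30 min, room temperature, dark. Fluorescence 525/598 nm read; normalized to DMSO and 10 uM DA3003; Hill fit.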

Sequence of Phospholipid hydroperoxide glutathione peroxidase GPX4 (Homo sapiens) (P36969 whole entry, looked up): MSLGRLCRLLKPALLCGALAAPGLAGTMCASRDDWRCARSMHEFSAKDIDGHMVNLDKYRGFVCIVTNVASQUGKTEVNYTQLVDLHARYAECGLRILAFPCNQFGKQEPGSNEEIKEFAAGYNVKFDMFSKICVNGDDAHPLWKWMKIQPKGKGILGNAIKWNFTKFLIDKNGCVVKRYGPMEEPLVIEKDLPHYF
Sequence of Glutathione peroxidase 1 (Homo sapiens) (P07203 whole entry, looked up): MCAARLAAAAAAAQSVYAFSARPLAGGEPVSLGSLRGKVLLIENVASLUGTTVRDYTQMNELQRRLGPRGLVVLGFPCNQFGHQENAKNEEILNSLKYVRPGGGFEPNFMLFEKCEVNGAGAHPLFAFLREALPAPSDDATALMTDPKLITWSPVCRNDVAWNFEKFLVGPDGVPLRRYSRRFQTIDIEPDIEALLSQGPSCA
Sequence of Calcium and integrin-binding protein 1 (Homo sapiens) (Q99828 whole entry, looked up): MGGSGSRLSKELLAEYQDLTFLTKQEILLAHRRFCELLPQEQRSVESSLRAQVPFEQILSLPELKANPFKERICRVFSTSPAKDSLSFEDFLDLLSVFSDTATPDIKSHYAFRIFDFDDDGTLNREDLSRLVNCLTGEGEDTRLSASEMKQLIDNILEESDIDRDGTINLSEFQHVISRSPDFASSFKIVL

C[C@H]1CC[C@@H]2[C@@H](C)[C@H]3[C@H](C[C@H]4[C@@H]5CC=C6CC(O[C@@H]7O[C@H](CO)[C@@H](O)[C@H](O[C@@H]8O[C@H](CO)[C@@H](O)[C@H](O)[C@H]8O)[C@@H]7O[C@@H]7O[C@@H](C)[C@H](O)[C@@H](O)[C@H]7O)CC[C@]6(C)[C@H]5CC[C@]34C)N2C1 (stereo not given in full)
inactive: Potency [1] | Potency [2] | Potency [3] | Potency [4] | outcome [5] inactive [at 11.6 µM] | activity change, negative = thiol reactive [6] 134% [at 11.5 µM] | activity, negative = inhibition [7] -0.992% [at 11.6 µM] | max response (HaCat) -13.1% | outcome (NIH3T3) | activity change, negative = cytotoxicity (C33A) -12.6% [at 11.6 µM] | activity change, negative = cytotoxicity (CAOV3) 17.5% [at 11.6 µM] | activity change, negative = cytotoxicity (CASKI) 0.984% [at 11.6 µM] | activity change, negative = cytotoxicity (Es-2) -2.66% [at 11.6 µM] | activity change, negative = cytotoxicity (Hek293T) 11.3% [at 11.6 µM] | activity change, negative = cytotoxicity (JEG-3) -0.31% [at 11.6 µM] | activity change, negative = cytotoxicity (OV90) -5.29% [at 11.6 µM] | activity change, negative = cytotoxicity (PA-1) 7.63% [at 11.6 µM] | activity change, negative = cytotoxicity (Tov-21-G) -1.56% [at 11.6 µM] | activity change, negative = cytotoxicity (Tov112D) 5.33% [at 11.6 µM]

Oc1ccc2c(c1)C13CCCC[C@H]1[C@@H](C2)N(CC1CCC1)CC3
inactive: Potency [1] | Potency [2] | Potency [3] | Potency [4] | outcome [5] | Potency [6] | Potency [7] | Potency [8] | outcome (HaCat) | max response (NIH3T3) -7.5% | Potency (C33A) | Potency (CAOV3) | Potency (CASKI) | Potency (Hek293T) | Potency (JEG-3) | Potency (Tov-21-G) | Potency (Tov112D)

C=C[C@H]1CN2CCC1C[C@H]2[C@H](O)c1ccnc2ccccc12 (stereo not given in full)
inactive: Potency [1] | Potency [2] | Potency [4] | outcome [5] | Potency [6] | Potency [8] | max response (HaCat) -26.7% | max response (NIH3T3) -5.71% | Potency (C33A) | Potency (CAOV3) | Potency (CASKI) | Potency (Es-2) | Potency (Hek293T) | Potency (JEG-3) | Potency (OV90) | Potency (PA-1) | Potency (Tov-21-G) | Potency (Tov112D)

CC(=O)C1CCC2C3CCC4C[C@@H](O)CCC4(C)C3CCC12C (stereo not given in full)
inactive: Potency [2] | Potency [3] | Potency [6] | Potency [7] | Potency [8] | max response (HaCat) -9.42% | outcome (NIH3T3) | Potency (C33A) | Potency (CAOV3) | Potency (CASKI) | Potency (Es-2) | Potency (Hek293T) | Potency (JEG-3) | Potency (OV90) | Potency (PA-1) | Potency (Tov-21-G) | Potency (Tov112D)

CC[C@@H]1C[C@H]2CC[C@H](O2)[C@H](C)C(=O)O[C@@H](C)C[C@@H]2CC[C@@H](O2)[C@@H](C)C(=O)O[C@H](C)C[C@H]2CC[C@H](O2)[C@H](C)C(=O)O[C@@H](C)C[C@@H]2CC[C@@H](O2)[C@@H](C)C(=O)O1
inactive: Potency [1] | Potency [2] | Potency [3] | Potency [4] | outcome [5] inactive [at 25.7 µM] | Potency [7] | Potency [8] | Potency (JEG-3)
active: Potency (HaCat) 485 nM | Potency (NIH3T3) 86.2 nM | Potency (CAOV3) 562 nM | Potency (CASKI) 501 nM | Potency (Es-2) 708 nM | Potency (Hek293T) 282 nM | Potency (OV90) 447 nM | Potency (PA-1) 398 nM

C[C@]12CC[C@@H](O[C@@H]3O[C@H](CO)[C@@H](O)[C@H](O)[C@H]3O)C[C@@]1(O)CCC1C2CC[C@]2(C)[C@@H](C3=CC(=O)OC3)CC[C@]12O (stereo not given in full)
active: Potency (HaCat) 1000 nM | Potency (C33A) 199 nM | Potency (CAOV3) 501 nM | Potency (Es-2) 355 nM | Potency (Hek293T) 199 nM | Potency (OV90) 1120 nM | Potency (PA-1) 355 nM | Potency (Tov-21-G) 178 nM | Potency (Tov112D) 112 nM
inactive: Potency [1] | Potency [2] | Potency [3] | Potency [4] | outcome [5] | Potency [7] | Potency [8] | outcome (NIH3T3)

CC1=CC2/C=C(\C)CCC(O)C(O)/C=C/C(=O)OC23C(=O)NC(CC(C)C)C3C1C (stereo not given)
inactive: Potency [1] | Potency [2] | Potency [3] | Potency [4] | Potency [6] | Potency [7] | Potency [8] | outcome (HaCat) | max response (NIH3T3) -15.3% | Potency (C33A) | Potency (CAOV3) | Potency (CASKI) | Potency (Es-2) | Potency (Hek293T) | Potency (JEG-3) | Potency (OV90) | Potency (PA-1) | Potency (Tov-21-G) | Potency (Tov112D)

Cc1cccc(NC(=O)NC2N=C(c3ccccc3)c3ccccc3N(CC(=O)c3ccccc3C)C2=O)c1 (stereo not given)
inactive: Potency [1] | Potency [2] | Potency [3] | Potency [4] | outcome [5] | Potency [6] | Potency [7] | outcome (HaCat) | outcome (NIH3T3) | Potency (C33A) | Potency (CASKI) | Potency (Es-2) | Potency (Hek293T) | Potency (JEG-3) | Potency (OV90) | Potency (PA-1) | Potency (Tov-21-G) | Potency (Tov112D)

CCCN(CCC)CCc1ccc(OC)c(OCCc2ccccc2)c1
inactive: Potency [1] | Potency [2] | Potency [3] | Potency [4] | outcome [5] | Potency [6] | Potency [7] | Potency [8] | max response (HaCat) -13.9% | max response (NIH3T3) 1.81% | Potency (C33A) | Potency (CAOV3) | Potency (CASKI) | Potency (Es-2) | Potency (Hek293T) | Potency (JEG-3) | Potency (PA-1) | Potency (Tov-21-G) | Potency (Tov112D)

COC1CC(OC2CCC3(C=O)C(CCC4C3CCC3(C)C(C5=CC(=O)OC5)CCC43O)C2)OC(C)C1O (stereo not given)
active: Potency (HaCat) 2820 nM | Potency (C33A) 141 nM | Potency (CAOV3) 316 nM | Potency (CASKI) 1000 nM | Potency (Es-2) 251 nM | Potency (Hek293T) 251 nM | Potency (JEG-3) 631 nM | Potency (OV90) 1000 nM | Potency (PA-1) 199 nM | Potency (Tov-21-G) 178 nM | Potency (Tov112D) 100 nM
inactive: Potency [2] | Potency [3] | Potency [4] | outcome [5] inactive [at 25.7 µM] | Potency [7] | max response (NIH3T3) 0.727%

Cc1ccc(Cn2nc(C(=O)N[C@@H]3C(C)(C)[C@@H]4CC[C@@]3(C)C4)cc2-c2ccc(Cl)c(C)c2)cc1
inactive: Potency [1] | Potency [2] | Potency [3] | Potency [4] | outcome [5] | Potency [6] | Potency [7] | Potency [8] | max response (NIH3T3) -3.82% | Potency (C33A) | Potency (CASKI) | Potency (Es-2) | Potency (Hek293T) | Potency (JEG-3) | Potency (OV90) | Potency (PA-1) | Potency (Tov-21-G) | Potency (Tov112D)
